This excerpt belongs to a sample that is enriched for hits.
DUX4 inh: blocks DUX4-driven transcriptional activation. 293T-iDUX4 ZSCAN4-Gaussia luciferase reporter, 24 h; active compounds read low. activity change, negative = inhibition, % (no concentration beside the values). 37,000 compounds, 0.8% hits;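 active = mean inhibition of at least 10% in the main channel, exceeding the control channel by a set limit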
A number is an active result; . = inactive.

SMILES	DUX4 inh
Cc1ccccc1-c1ccc([C@@H]2[C@@H](CO)N3CCCCN(C(=O)Nc4cccc(F)c4)C[C@@H]23)cc1	-26.8
COc1ccccc1-c1ccc(C2[C@@H]3CN(C(=O)c4cccnc4)C[C@H]2N3)cc1 (stereo partly drawn)	.
O=C(C1CCCCC1)N1CC2(C1)[C@H](c1ccccc1)[C@H](CO)N2C(=O)NC1CCCC1	.
COC(=O)[C@H]1[C@H](CO)[C@H]2Cn3c(ccc(C4=CCCCC4)c3=O)[C@H]2N1C(=O)C1CCC1	.
O=C1CNC[C@@H]2[C@@H](c3ccc(C#Cc4cccnc4)cc3)[C@@H](CO)N12	-20
CCCC(=O)N1CC2(CCN(C(=O)Nc3cccc(F)c3)CC2)c2c(n(C)c3cc(OC)ccc23)[C@H]1CO	.
N#Cc1ccc(-c2ccc([C@H]3[C@@H](CO)N4CCCCN(C(=O)Nc5ccc(F)cc5)C[C@H]34)cc2)cc1	-39.2
CCN1[C@H](C(=O)OC)[C@@H](CO)[C@@H]2Cn3c(ccc(-c4cccc(C(=O)N(C)C)c4)c3=O)[C@@H]21	.
COc1ccc2c3c(n(C)c2c1)[C@@H](CO)N(C(=O)c1ccccc1)CC31CN(C)C1	.
O=C(c1cccc(F)c1)N1CC[C@@H]2[C@H]1c1cc(-c3ccccc3F)ccc1N[C@@H]2CO	.
OC[C@@H]1[C@H](c2ccc(-c3cccc(F)c3)cc2)[C@H]2CN(Cc3cncnc3)CCCCN12	.
COc1ccc2c3c(n(C)c2c1)[C@@H](CO)N(C(=O)Nc1ccc(F)cc1)CC31CCN(CC2CCOCC2)CC1	.
O=C(c1ccccc1)N1CC[C@@H]2[C@@H](CO)Nc3ccc(C#Cc4cccc(F)c4)cc3[C@@H]21	-43.4
CC(C)CC#Cc1ccc([C@@H]2[C@H]3CN(S(=O)(=O)Cc4ccccc4)CCCCN3[C@H]2CO)cc1	.
COc1cccc(C#Cc2ccc3c(c2)[C@H]2[C@H](CCN2C(=O)c2ccc(F)cc2)[C@H](CO)N3)c1	.
COc1ccc2c3c(n(C)c2c1)[C@H](CO)N(CC1CC1)CC31CN(Cc2ccc(F)cc2)C1	.
Cc1ccc(S(=O)(=O)Nc2ccc3c(c2)CC(=O)N([C@@H](C)CO)C[C@H](C)[C@@H](CN(C)Cc2ccc(Cl)c(Cl)c2)O3)cc1	.
CC(C)CC#Cc1ccc([C@@H]2[C@H]3CN(S(=O)(=O)c4ccc(F)cc4)CCCCN3[C@H]2CO)cc1	-21.8
CN(C)C(=O)c1ccc(-c2ccc(C3[C@@H]4CN(Cc5nccs5)C[C@H]3N4)cc2)cc1 (stereo partly drawn)	.
CCCC#Cc1ccc([C@H]2[C@H](CO)N3C(=O)CN(C(=O)Nc4cccc(F)c4)C[C@@H]23)cc1	-69
COc1ccccc1-c1ccc2n(c1=O)C[C@H]1[C@H](CO)[C@@H](C(=O)N3CCCCC3)N(C)[C@@H]21	.
C[C@@H](O)C#Cc1ccc([C@H]2[C@@H](CO)N3CCCCN(C(=O)c4ccc5c(c4)OCO5)C[C@H]23)cc1	-32.2
Cc1cccc(S(=O)(=O)N2CCCCN3[C@H](C2)[C@H](c2ccc(C#C[C@@H](C)O)cc2)[C@@H]3CO)c1	.
CC(C)CC#Cc1ccc([C@@H]2[C@@H](CO)N3C(=O)CN(C(=O)c4cccc(F)c4)C[C@H]23)cc1	.
CCS(=O)(=O)N1CC(=O)N2[C@@H](CO)[C@H](c3ccc(C#Cc4ccc(F)cc4)cc3)[C@@H]2C1	.
SMILES	DUX4 inh
O=C(NC1CCCC1)N1CCCCN2[C@H](C1)[C@H](c1ccc(-c3ccccc3)cc1)[C@@H]2CO	.
COc1ccc(-c2ccc3n(c2=O)C[C@H]2[C@H](CO)[C@@H](C(=O)N4CCOCC4)[C@@H]3N2C)cc1	.
O=C(C1CCOCC1)N1CC2(C1)[C@H](c1ccccc1)[C@@H](CO)N2Cc1ccccc1F	.
C/C=C/c1ccc([C@@H]2[C@H](CO)N(CCC(F)(F)F)C23CN(C(=O)COC)C3)cc1	.
O=C(c1cccc(F)c1)N1CCCCN2[C@H](CO)[C@@H](c3ccc(-c4ccccc4)cc3)[C@H]2C1	.
COc1ccc2c3c([nH]c2c1)[C@@H](CO)N(Cc1ccncc1)CC31CN(C(=O)Cc2ccncc2)C1	.
O=S(=O)(c1ccc(F)cc1)N1CCCCN2[C@H](CO)[C@H](c3ccc(C4=CCCCC4)cc3)[C@@H]2C1	-42.3
CO[C@@H]1CN(C)C(=O)c2ccc(NC(C)=O)cc2OC[C@H](C)N(Cc2cccnc2)C[C@H]1C	.
O=C(Nc1cccc(F)c1)N1CC(=O)N2[C@H](CO)[C@@H](c3ccc(C#CCC4CCCC4)cc3)[C@@H]2C1	.
C[C@@H]1CN([C@H](C)CO)C(=O)c2cc(C#CC3CCCC3)cnc2O[C@H]1CN(C)C(=O)Cc1ccccn1	.
O=C(c1ccc(F)cc1)N1CC[C@@H]2[C@H]1c1cc(-c3ccccc3F)ccc1N[C@@H]2CO	.
CN(C)C(=O)c1cccc(-c2ccc(C3[C@H]4CNC[C@@H]3N4S(=O)(=O)c3ccc(Cl)cc3)cc2)c1 (stereo partly drawn)	.
CC(=O)N1CC(=O)N2[C@H](CO)[C@@H](c3ccc(C#Cc4cccnc4)cc3)[C@H]2C1	.
N#Cc1ccc(-c2ccc([C@H]3[C@H](CO)N4CCCCN(C(=O)Nc5ccc(F)cc5)C[C@@H]34)cc2)cc1	.
COc1ccccc1CNC(=O)C[C@@H]1C[C@@H]2c3cc(NC(=O)Nc4ccccc4F)ccc3O[C@@H]2[C@@H](CO)O1	.
CCC(=O)Nc1ccc2c(c1)C(=O)N(C)C[C@H](OC)[C@@H](C)CN(C(=O)COC)[C@H](C)CO2	.
